Most compounds without a hit are left out; they make up all but 4.2% or so of the library.
esBAF inh – inhibitors of esBAF chromatin remodeling in mouse ES cells; reporter increase, % at 12.5 µM; Bmi1-luciferase knock-in reporter, 24 h; 100% = twice the neutral-well signal; AID 602393; 350,000 tested, 2% active; in the data active = activation above about 40%; inconclusive = no clear call, values can overlap the other calls;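 also: a rise in the Bmi1 reporter signal indicates esBAF inhibition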
ssDAF12 agonist – S. stercoralis DAF-12 activation, primary screen; 370,000 tested, 1% active; activation, % at 6.8 µM; HEK293 ssDAF-12/GRIP1 lit1-tk-luc reporter, luminescence; % of 3 µM dafachronic acid response;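 active = activation above the mean over all tested compounds plus 3 SD, cut at about 0.9% in these data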
DAX1 inh – inhibitors of DAX1 repression of SF-1 activated StAR promoter. 370,000 tested, 1.1% active. HEK293T StAR-luciferase reporter, SF-1/DAX-1 repression relief. inhibition, % at 6.8 µM;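 active = inhibition above the mean over all tested compounds plus 3 SD, cut at about 3.6% in these data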;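 also: higher inhibition means more luminescence from relief of DAX-1 repression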
hcDAF-12 act – activates DAF-12 receptor from parasite H. contortus. 370,000 tested, 1.4% active. HEK293 hcDAF-12 lit1-tk-luc reporter, luminescence; 0% DMSO, 100% Δ7-dafachronic acid. activation, % at 6.8 µM;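 active = activation above the mean of all tested compounds plus 3 SD, cut at about 5.5% in these data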
Wnt act – activators of Wnt/beta-catenin signaling; AID 743398; activation, % at 9.35 µM; 300,000 tested, 1.2% active; Wnt/beta-catenin reporter cell assay, activator, plate reader; in the data active = activation above about 30%, passing the limit was not always enough; inconclusive = no clear call, values can overlap the other calls
hgDAF12 agonist – agonists of H. glycines DAF-12 nuclear receptor. HEK293 GAL4-hgDAF12 UAS-luciferase reporter, agonist luminescence; normalized to butyrate control. activation, % at 6.8 µM. 370,000 tested, 1.8% active;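 active = activation above a cutoff set at the mean of all screened compounds plus 3 SD, cut at about 10% in these data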
Numbers stand for hits; – = inactive; ? = inconclusive; · = no result shown; ! = not active in a repeat.

SMILES	esBAF inh	ssDAF12 agonist	DAX1 inh	hcDAF-12 act	Wnt act	hgDAF12 agonist
CCOC(=O)[C@]12CCCC=C1N(Cc1ccc(OC)cc1)C(=O)[C@@H]2CC(=O)NCCCOC	·	–	–	–	·	–
OCC1CCCN(C(=S)Nc2ccc(Oc3ccccc3)cc2)C1 (configuration not stated)	82	–	–	–	–	–
O=C(Cc1ccc(Br)cc1)N1CCOCC1	–	0.9	–	–	–	–
CCc1nc2ccc(C(=O)NCc3ccc(OC)cc3)cn2c1N(CCC(C)C)CCN(C)C	–	1.2	–	–	–	–
O=C(C[C@H]1C[C@H]2c3cc(NC(=O)NC4CCCC4)ccc3O[C@H]2[C@H](CO)O1)NCc1ccc(Cl)cc1	–	·	·	·	·	·
O=C(Cc1ccccc1)NNc1ccc2ccccc2c1	·	–	–	5.9	–	–
C[C@H]1CN([C@@H](C)CO)S(=O)(=O)c2ccc(C#CC3CC3)cc2O[C@@H]1CN(C)C(=O)CN(C)C	–	·	·	·	·	·
COc1ccc(NC(=O)Nc2cccc3c2O[C@@H](CN(C)C(=O)Nc2ccc(OC)cc2)[C@H](C)CN([C@H](C)CO)C3=O)cc1	–	·	·	·	·	·
Nc1ccc2nc(-c3ccc(-c4nc5ccc(N)cc5[nH]4)cc3)[nH]c2c1	·	–	–	–	–	–
O=C(NCc1cccc(F)c1)[C@H]1[C@H](CO)[C@H]2Cn3c(cccc3=O)[C@@H]1N2C(=O)c1cnccn1	–	·	·	·	·	·
Cc1ccc(-n2c(COc3ccccc3)nnc2SCC(=O)O)cc1	–	–	–	–	62.1	–
CC1CCN(C(=O)COC(=O)c2cc(Cl)c3c(c2)OCO3)CC1	–	–	–	–	32.1	–
CNC[C@H]1OCCCC[C@H](C)Oc2ccc(NS(=O)(=O)c3ccccc3)cc2C(=O)N([C@H](C)CO)C[C@@H]1C	–	·	·	·	·	·
CC(=O)N[C@H]1CC[C@H](CCNC(=O)Nc2ccc(C(F)(F)F)cc2)O[C@H]1CO	–	·	·	·	·	·
CCOC(=O)c1sc(N/N=C/c2cccc(C)c2)nc1C	57.9	–	–	–	–	–
CCOc1ccc(-c2nc(CSc3nnc(N)s3)cs2)cc1	49	–	–	–	·	12
C=CCn1c(COc2ccccc2)nc2ccccc21	49.6	–	–	–	–	–
CCOC(=O)c1sc2nc(NC(=O)C3CC3)sc2c1C	–	–	–	–	–	–
O=C(O)c1ccc(-c2cccc([N+](=O)[O-])c2)o1	·	–	–	–	–	–
CN(C)CCCNC(=O)C[C@H]1CC[C@@H]2[C@@H](COc3ccc(NC(=O)c4ccc5c(c4)OCO5)cc3C(=O)N2C)O1	–	·	·	·	·	·
COc1cccc(NC(=O)n2nc(N)cc2-c2ccc(Cl)cc2)c1	–	–	–	–	–	12
CC(O)CNc1ncnc2cc(-c3ccc(F)cc3)sc12 (configuration not stated)	54	–	–	–	–	–
Cc1ccc(C(=O)NC2CCC(C)CC2)o1 (configuration not stated)	55	–	–	–	–	–
C=CCNC(=O)C1CC1(c1cccc(C)c1)c1cccc(C)c1 (configuration not stated)	·	–	–	–	42.4	–
Cc1cccc(Oc2coc3cc(O)ccc3c2=O)c1	58.7	–	–	–	–	–
SMILES	esBAF inh	ssDAF12 agonist	DAX1 inh	hcDAF-12 act	Wnt act	hgDAF12 agonist
CN1CCN(C(=O)C[C@H]2C[C@H]3c4cc(NC(=O)C5CCOCC5)ccc4O[C@H]3[C@@H](CO)O2)CC1	–	·	·	·	·	·
Cc1ccccc1NC(=O)Nc1ccc(C(F)(F)F)cc1	·	–	–	–	38	11
Cc1ccc(C(=O)c2cc3ccccc3o2)cc1C	·	–	–	–	·	11.1
CCCNC(=O)[C@@H]1N[C@@H]2c3ccc(-c4cccc(F)c4)c(=O)n3C[C@@H]2[C@H]1CO	–	·	·	·	·	·
Cc1noc(C)c1NC(=O)Nc1cccc2c1O[C@H](CN(C)Cc1ccncc1)[C@H](C)CN([C@H](C)CO)C2=O	–	·	·	·	·	·
COC(=O)c1ccc2nc(-c3cccc(Cl)c3)c(Cc3ccccc3)n2c1	·	–	–	–	–	–
COCC(=O)Nc1ccc2c(c1)C(=O)N(C)[C@H]1CC[C@H](CC(=O)Nc3cn(C)nc3C)O[C@H]1CO2	–	·	·	·	·	·
COc1ccc(NC(=S)Nc2ncccc2C)c(OC)c1	47.7	–	–	–	–	–
CN(c1ccccc1)c1nc2ccsc2c(=O)s1	46.6	–	–	–	–	–
COc1ccc(CNC(=O)c2ccc(N3CCOCC3)c([N+](=O)[O-])c2)cc1	·	–	–	–	–	–
CO[C@@H]1CC[C@@H]2CCN(C)C(=O)CCCN(C)C(=O)c3cc(C#N)ccc3OC[C@@H]1O2	–	·	·	·	·	·
Cc1cc(C(=O)N/N=C/c2ccc3c(c2)OCO3)c(C)o1	–	–	–	–	–	11
O=c1oc(Nc2ccccc2F)nc2ccccc12	–	–	–	–	·	–
CCOc1ccccc1-n1nnnc1SCC(=O)O	–	–	–	–	36.4	–
O=C(N=C1N=C2C=CC=CN2Cc2ccccc21)c1ccc(S(=O)(=O)N2CCCC2)cc1	49.7	–	–	–	44.0	–
c1ccc(-c2nc(-c3ccccn3)no2)cc1	–	–	–	6.4	–	–
c1ccc(-n2nnc3ccccc32)nc1	60.5	–	–	–	·	–
N/C(=N\OC(=O)CSc1ccccc1)c1ccc([N+](=O)[O-])cc1	·	–	–	–	39.0	–
C[C@H](CO)N1C[C@H](C)[C@@H](CN(C)C(=O)Nc2ccc(F)cc2)Oc2ccc(NS(=O)(=O)c3ccccc3)cc2CC1=O	–	·	·	·	·	·
COc1cc2sc3ccc(-c4ccc(N(C)C)nc4)cc3c(=O)c2cc1OC	·	–	–	–	44	–
Cc1cccc(NNC(=S)Nc2c(C)cccc2C)c1	–	–	–	–	–	–
COc1ccc(NC(=O)Nc2ccc3c(c2)C(=O)N([C@@H](C)CO)C[C@H](C)[C@H](CN(C)C(=O)c2ccccc2)OCCCC[C@@H](C)O3)cc1	–	·	·	·	·	·
CN(CC(O)COCc1cccs1)C1CCCCC1 (configuration not stated)	–	–	–	–	·	12
COc1ccc(/C=N/NC(=O)Cc2cccs2)cc1	58.6	–	–	–	–	–
Oc1ccc(/C=N/Nc2nc(-c3cccnc3)nc3ccccc23)c(O)c1	58	–	–	–	–	–
Cc1ccc(-c2cc(C(=O)NN=Cc3ccc(F)cc3)[nH]n2)cc1C	·	–	–	–	·	11
CCOC(=O)c1[nH]c2ccccc2c1NC(=S)Nc1cc(C)ccc1C	–	–	–	6.1	–	–

Screens deposited in PubChem by several laboratories.
